Records with an inconclusive call do not appear. Calls of active or inactive are those of the source. Calls follow the shape of the dose curve; as a rule, active = well fitted inhibition curve with a large enough effect; inconclusive = small, poorly fitted or top-dose-only effect; inactive = flat fitted curve, though single readings scatter.
target: Luciferin 4-monooxygenase (Photinus pyralis) (UniProt P08659); assay: FLuc inhibitory activity for the follow-up compounds in a biochemical assay with Km concentrations of substrate and 500microM CoASH; conditions: purified FLuc, Km substrates + 500 uM CoASH, luminescence; series mostly up to 57.5 µM
Sequence (P08659 whole entry, looked up): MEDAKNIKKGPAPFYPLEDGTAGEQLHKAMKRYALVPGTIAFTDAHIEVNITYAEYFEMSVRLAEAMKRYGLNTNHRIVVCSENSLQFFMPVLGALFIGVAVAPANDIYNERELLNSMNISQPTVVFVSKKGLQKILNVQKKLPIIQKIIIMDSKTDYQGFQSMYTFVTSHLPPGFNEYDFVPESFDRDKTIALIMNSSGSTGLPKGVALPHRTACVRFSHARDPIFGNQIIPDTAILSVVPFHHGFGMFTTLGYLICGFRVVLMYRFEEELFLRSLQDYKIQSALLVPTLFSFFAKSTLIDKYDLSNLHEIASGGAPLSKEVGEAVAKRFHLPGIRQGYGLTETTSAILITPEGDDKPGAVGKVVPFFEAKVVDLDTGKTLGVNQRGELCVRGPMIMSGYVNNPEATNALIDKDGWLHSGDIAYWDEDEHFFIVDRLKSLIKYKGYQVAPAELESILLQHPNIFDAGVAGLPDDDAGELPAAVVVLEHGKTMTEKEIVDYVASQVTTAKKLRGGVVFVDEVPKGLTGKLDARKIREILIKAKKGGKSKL
Outline: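 Twelve-point compound titrations (final ~60uM to 0.3nM) added to substrate mix of 10uM luciferin, 10uM ATP, 500 uM CoASH at pH 7.5, then 10nM firefly luciferase enzyme. Light output imaged directly.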

Potency, active:
O=C(Nc1cccc(-c2nc3ccccc3s2)c1)C1=COCCO1 7.3 µM
O=C(Nc1ccccc1C(=O)O)c1cccc(NC(=O)c2ccccc2Br)c1 14.6 µM
Cc1ccc(C(=O)Nc2ccccc2C(=O)O)cc1S(=O)(=O)N1CCCCCC1 0.919 µM
O=C(O)c1cccc(NC(=O)c2ccc(COc3ccc(Cl)cc3)cc2)c1 18.3 µM
O=C(Nc1ccccc1C(=O)O)c1ccc(Cl)c(S(=O)(=O)N2CCOCC2)c1 5.8 µM

— PubChem BioAssay AID602358 (National Center for Advancing Translational Sciences (NCATS), 2012)
